# Data published in PubChem BioAssay (EPA / NIEHS).
# “And” between values parts separate entries of the source, which are not always exact repeats. Equal entries are not always repeated. Records with an inconclusive call do not appear. A structure can be active in one record and inactive in another. The source made the active and inactive calls. How the source made its calls: active means hit-call score of the fitted dose curve at least 0.9, where 1 is the maximum; inconclusive means response in the unintended direction; inactive means score below 0.9.
# Target: Cellular tumor antigen p53 (Homo sapiens) (UniProt P04637)
# Test: TOX21_p53_BLA_p3_ratio: Tox21 HCT-116 p53 Agonism Beta-lactamase Assay, Ratio, Phase 3 (AID 2283596)
# Summary of the method: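 Cells were seeded at 4000/well, rested 5 h at 37C, then dosed with DMSO compound solutions (217-fold dilution) for 16 h. CCF4-AM substrate was loaded for 2 h at room temperature, and the 460/530 nm emission ratio was fitted for gain of signal versus DMSO.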
# Cellular tumor antigen p53 (Homo sapiens), sequence (P04637 whole entry, looked up): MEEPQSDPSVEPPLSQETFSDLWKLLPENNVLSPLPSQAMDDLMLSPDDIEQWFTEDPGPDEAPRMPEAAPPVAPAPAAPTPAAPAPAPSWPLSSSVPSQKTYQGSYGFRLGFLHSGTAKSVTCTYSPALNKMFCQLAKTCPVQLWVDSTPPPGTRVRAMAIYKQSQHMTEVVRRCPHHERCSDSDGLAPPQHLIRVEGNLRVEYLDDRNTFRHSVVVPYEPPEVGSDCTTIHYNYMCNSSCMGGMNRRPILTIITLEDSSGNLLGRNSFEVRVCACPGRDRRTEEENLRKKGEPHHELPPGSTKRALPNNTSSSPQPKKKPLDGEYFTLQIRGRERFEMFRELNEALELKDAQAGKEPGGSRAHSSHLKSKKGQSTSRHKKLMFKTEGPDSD
Structure (SMILES),outcome,AC50
Cc1cc(-c2ccc(N)c(C)c2)ccc1N,inactive,
CCOC(=O)C(O)(c1ccc(Cl)cc1)c1ccc(Cl)cc1,,55.2 µM (active) and 50.6 µM (active)
OCC(O)CO,inactive,
ClC(Cl)=C(c1ccc(Cl)cc1)c1ccc(Cl)cc1,inactive,
NS(=O)(=O)C(F)(F)C(F)(F)C(F)(F)C(F)(F)C(F)(F)C(F)(F)C(F)(F)C(F)(F)F,,47 µM (active)
CC(c1ccc(O)cc1)(c1ccc(O)cc1)c1ccc(O)cc1,,78.9 µM (active)
CN(C)CCO,inactive,
c1cc2ccc3cccc4ccc(c1)c2c34,inactive,
CCC(C)(c1ccc(O)cc1)c1ccc(O)cc1,,86.3 µM (active) and 76.2 µM (active)
ClC1=C(Cl)[C@]2(Cl)[C@@H]3[C@@H](Cl)[C@H]4O[C@H]4[C@@H]3C1(Cl)C2(Cl)Cl,inactive,
Oc1ccc(C(c2ccc(O)cc2)(C(F)(F)F)C(F)(F)F)cc1,inactive,54.2 µM (active)
C=CC(=O)NCNC(=O)C=C,inactive,
Cc1ccc(O)c(C)c1,inactive,
CC(C)(O)C(=O)Nc1ccc([N+](=O)[O-])c(C(F)(F)F)c1,inactive,
C[C@]12CCC(=O)C=C1CC[C@@H]1[C@@H]2CC[C@]2(C)C(=O)CC[C@@H]12,inactive,
CC(C)C(=O)OCC(C)(C)C(OC(=O)C(C)C)C(C)C (stereo not given),inactive,

Structure (SMILES),outcome,AC50
O=NN(c1ccccc1)c1ccccc1,inactive,
O=C(N[C@H]1CN2CCC1CC2)c1cc2ccoc2cn1,inactive,
CO/C=C(/C(=O)OC)c1ccccc1COc1cccc(C(F)(F)F)n1,,6.17 µM (active)
CCC(C)c1cc([N+](=O)[O-])cc([N+](=O)[O-])c1O (stereo not given),inactive,0.984 µM (active)
COS(=O)(=O)OC,inactive,
Nc1ccc(-c2ccc(N)cc2)cc1,inactive,
Cc1cccc([N+](=O)[O-])c1,inactive,
O=C(O)C(F)(F)C(F)(F)C(F)(F)C(F)(F)C(F)(F)C(F)(F)C(F)(F)C(F)(F)F,inactive,
CCCCCCCCCC[N+](C)(C)CCCCCCCCCC,,74.3 µM (active) and 39.7 µM (active)
CC(C)(c1ccccc1)c1ccc(O)cc1,inactive,
ClC1=C(Cl)[C@]2(Cl)[C@@H]3[C@H]4C[C@H]([C@@H]5O[C@H]45)[C@@H]3[C@@]1(Cl)C2(Cl)Cl,inactive,
Clc1ccc(Cl)cc1,inactive,
Oc1c(Cl)c(Cl)c(Cl)c(Cl)c1Cl,,5.71 µM (active) and 1.86 µM (active)
C[C@]12CCC(=O)C=C1CC[C@@H]1[C@@H]2CC[C@@]2(C)[C@H]1CC[C@]2(C)O,inactive,
O=C(NC(=O)c1c(F)cccc1F)Nc1cc(Cl)c(OC(F)(F)C(F)F)c(Cl)c1,inactive,
Clc1ccc(C(c2ccccc2Cl)C(Cl)(Cl)Cl)cc1 (stereo not given),inactive,46.3 µM (active)
